About 2,000 (36%) of roughly 5,500 compounds were called active. Roughly 18% stayed inconclusive and do not appear here. No stated cut-off is given here; in the data, active means normalized growth mostly below about 0.91 (no sharp cut-off); inconclusive means no clear call, values can overlap the other calls; inactive means mostly above about 0.92. The list shows a part of the results.
Experiment: chemical genetic growth profiling, strain panel (AID 1159580);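 further: tested at 20 µM; growth read once vehicle control cultures reached saturation at 30 °C; 1 = growth at the plate median or of vehicle wells; lower values mean less growth of the strain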
Settings: growth OD

Measured: normalized growth

COc1ccc2c(c1)OC/C(=C\c1ccc(OC)c(O)c1)C2=O
active: S. cerevisiae deletion strains, locus YKL009W, strain mrt4, hits give low values 0.843 | S. cerevisiae deletion strains, locus YKL085W, strain MDH1 (second series), hits give low values 0.915 | S. cerevisiae deletion strains, locus YKL085W, strain MDH1, hits give low values 0.915 | S. cerevisiae deletion strains, locus YKL160W, strain elf1, hits give low values 0.831 | S. cerevisiae deletion strains, locus YKL190W, strain CNB1, hits give low values 0.81 | S. cerevisiae deletion strains, locus YKR001C, strain vps1, hits give low values 0.651 | S. cerevisiae deletion strains, locus YLL001W, strain dnm1, hits give low values 0.823 | S. cerevisiae deletion strains, locus YLR027C, strain aat2, hits give low values 0.84 | S. cerevisiae deletion strains, locus YLR039C, strain RIC1, hits give low values 0.51 | S. cerevisiae deletion strains, locus YLR058C, strain SHM2, hits give low values 0.774 | S. cerevisiae deletion strains, locus YLR102C, strain apc9, hits give low values 0.824 | S. cerevisiae deletion strains, locus YLR221C, strain rsa3, hits give low values 0.841 | S. cerevisiae deletion strains, locus YLR258W, strain gsy2, hits give low values 0.891 | S. cerevisiae deletion strains, locus YLR262C, strain YPT6 (second series), hits give low values 0.719 | S. cerevisiae deletion strains, locus YLR262C, strain YPT6, hits give low values 0.423 | S. cerevisiae deletion strains, locus YLR268W, strain sec22, hits give low values 0.709 | S. cerevisiae deletion strains, locus YLR320W, strain mms22, hits give low values 0.652 | S. cerevisiae deletion strains, locus YLR330W, strain CHS5, hits give low values 0.467 | S. cerevisiae deletion strains, locus YLR342W, strain FKS1 (second series), hits give low values 0.702 | S. cerevisiae deletion strains, locus YLR342W, strain FKS1, hits give low values 0.885 | S. cerevisiae deletion strains, locus YLR371W, strain rom2, hits give low values 0.584 | S. cerevisiae deletion strains, locus YLR418C, strain cdc73, hits give low values 0.322 | S. cerevisiae deletion strains, locus YML016C, strain PPZ1, hits give low values 0.791 | S. cerevisiae deletion strains, locus YML032C, strain rad52, hits give low values 0.787 | S. cerevisiae deletion strains, locus YML120C, strain ndi1, hits give low values 0.858 | S. cerevisiae deletion strains, locus YML124C, strain tub3, hits give low values 0.865 | S. cerevisiae deletion strains, locus YMR058W, strain fet3, hits give low values 0.846 | S. cerevisiae deletion strains, locus YMR078C, strain ctf18, hits give low values 0.458 | S. cerevisiae deletion strains, locus YMR125W, strain sto1, hits give low values 0.863 | S. cerevisiae deletion strains, locus YMR205C, strain PFK2, hits give low values 0.768 | S. cerevisiae deletion strains, locus YMR223W, strain ubp8, hits give low values 0.761 | S. cerevisiae deletion strains, locus YMR307W, strain GAS1, hits give low values 0.557 | S. cerevisiae deletion strains, locus YNL067W, strain RPL9B, hits give low values 0.774 | S. cerevisiae deletion strains, locus YNL071W, strain lat1, hits give low values 0.369 | S. cerevisiae deletion strains, locus YNL233W, strain BNI4, hits give low values 0.448 | S. cerevisiae deletion strains, locus YNL250W, strain rad50, hits give low values 0.885 | S. cerevisiae deletion strains, locus YNL271C, strain bni1, hits give low values 0.865 | S. cerevisiae deletion strains, locus YNL298W, strain CLA4, hits give low values 0.895 | S. cerevisiae deletion strains, locus YNL307C, strain MCK1, hits give low values 0.127 | S. cerevisiae deletion strains, locus YNL322C, strain KRE1, hits give low values 0.793 | S. cerevisiae deletion strains, locus YNR052C, strain pop2, hits give low values 0.885 | S. cerevisiae deletion strains, locus YOL147C, strain pex11, hits give low values 0.542 | S. cerevisiae deletion strains, locus YOR001W, strain rrp6, hits give low values 0.848 | S. cerevisiae deletion strains, locus YOR069W, strain VPS5, hits give low values 0.807 | S. cerevisiae deletion strains, locus YOR070C, strain gyp1, hits give low values 0.882 | S. cerevisiae deletion strains, locus YOR083W, strain WHI5, hits give low values 0.869 | S. cerevisiae deletion strains, locus YOR106W, strain vam3, hits give low values 0.847 | S. cerevisiae deletion strains, locus YOR136W, strain idh2, hits give low values 0.796 | S. cerevisiae deletion strains, locus YOR144C, strain elg1, hits give low values 0.766 | S. cerevisiae deletion strains, locus YOR184W, strain ser1, hits give low values 0.472 | S. cerevisiae deletion strains, locus YOR270C, strain vph1, hits give low values 0.661 | S. cerevisiae deletion strains, locus YOR290C, strain snf2, hits give low values 0.789 | S. cerevisiae deletion strains, locus YOR316C, strain cot1, hits give low values 0.882 | S. cerevisiae deletion strains, locus YPL051W, strain arl3, hits give low values 0.836 | S. cerevisiae deletion strains, locus YPL055C, strain LGE1, hits give low values 0.576 | S. cerevisiae deletion strains, locus YPL078C, strain atp4, hits give low values 0.836 | S. cerevisiae deletion strains, locus YPL106C, strain sse1, hits give low values 0.729 | S. cerevisiae deletion strains, locus YPR119W, strain clb2, hits give low values 0.859 | S. cerevisiae deletion strains, locus YPR163C, strain tif3, hits give low values 0.351 | S. cerevisiae deletion strains, locus YPR167C, strain met16, hits give low values 0.811 | S. cerevisiae deletion strains, strain wtn01, hits give low values 0.711 | S. cerevisiae strains, strain wild type, hits give low values 0.663
inactive: S. cerevisiae deletion strains, locus YJR066W, strain TOR1, hits give low values 0.891 | S. cerevisiae deletion strains, locus YKL068W, hits give low values 0.948 | S. cerevisiae deletion strains, locus YKR026C, strain gcn3, hits give low values 0.946 | S. cerevisiae deletion strains, locus YKR091W, strain srl3, hits give low values 0.962 | S. cerevisiae deletion strains, locus YLL026W, hits give low values 0.931 | S. cerevisiae deletion strains, locus YLL041C, strain sdh2, hits give low values 0.955 | S. cerevisiae deletion strains, locus YLR113W, strain HOG1, hits give low values 0.909 | S. cerevisiae deletion strains, locus YLR357W, strain rsc2, hits give low values 0.964 | S. cerevisiae deletion strains, locus YLR370C, strain arc18, hits give low values 0.938 | S. cerevisiae deletion strains, locus YLR384C, strain iki3, hits give low values 0.95 | S. cerevisiae deletion strains, locus YMR129W, hits give low values 0.946 | S. cerevisiae deletion strains, locus YMR231W, strain pep5, hits give low values 0.977 | S. cerevisiae deletion strains, locus YNL183C, strain NPR1, hits give low values 0.924 | S. cerevisiae deletion strains, locus YNL209W, strain ssb2, hits give low values 0.938 | S. cerevisiae deletion strains, locus YNL248C, strain rpa49, hits give low values 0.902 | S. cerevisiae deletion strains, locus YNL322C, strain KRE1 (second series), hits give low values 0.95 | S. cerevisiae deletion strains, locus YNR049C, strain mso1, hits give low values 0.955 | S. cerevisiae deletion strains, locus YOL006C, strain TOP1, hits give low values 0.563 | S. cerevisiae deletion strains, locus YOL012C, strain htz1 0.356 | S. cerevisiae deletion strains, locus YOR061W, strain CKA2, hits give low values 0.93 | S. cerevisiae deletion strains, locus YOR080W, strain dia2, hits give low values 0.925 | S. cerevisiae deletion strains, locus YOR231W, strain MKK1, hits give low values 0.995 | S. cerevisiae deletion strains, locus YOR265W, strain rbl2, hits give low values 0.941 | S. cerevisiae deletion strains, locus YPL240C, strain hsp82, hits give low values 0.929 | S. cerevisiae deletion strains, locus YPL241C, strain CIN2, hits give low values 0.958 | S. cerevisiae deletion strains, locus YPL256C, strain CLN2, hits give low values 0.958 | S. cerevisiae deletion strains, locus YPR141C, strain kar3, hits give low values 0.924

From PubChem BioAssay AID1159580 (chemical genetic matrix, 2015)
